Source: PubChem BioAssay (National Center for Advancing Translational Sciences (NCATS))
Nrf2 ARE act: Nrf2 pathway activation; AREc32 ARE-luciferase reporter (MCF7-derived line), luminescence, 24 h; Potency, µM (doses to about 46.1 µM), usual class: activators; hit rate 0.31% among 410,000; further: nearly all actives have a fitted effect of over 65% in size
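Quantitative high-throughput format: AREc32 reporter cells, 1000 per well, received compound by pin transfer and were incubated 24 hr at 37 deg C, 5% CO2, before Steady-Glo luminescence detection.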
DRD3 agonist: agonists of human D3 dopamine receptor. hit rate 0.58% among 410,000. P35462. AID 652048. D3R DiscoveRx beta-arrestin cells, luminescence, 90 min. max activation, %; in the data active means max activation above about 30%
Target sequence (P35462 whole entry, looked up): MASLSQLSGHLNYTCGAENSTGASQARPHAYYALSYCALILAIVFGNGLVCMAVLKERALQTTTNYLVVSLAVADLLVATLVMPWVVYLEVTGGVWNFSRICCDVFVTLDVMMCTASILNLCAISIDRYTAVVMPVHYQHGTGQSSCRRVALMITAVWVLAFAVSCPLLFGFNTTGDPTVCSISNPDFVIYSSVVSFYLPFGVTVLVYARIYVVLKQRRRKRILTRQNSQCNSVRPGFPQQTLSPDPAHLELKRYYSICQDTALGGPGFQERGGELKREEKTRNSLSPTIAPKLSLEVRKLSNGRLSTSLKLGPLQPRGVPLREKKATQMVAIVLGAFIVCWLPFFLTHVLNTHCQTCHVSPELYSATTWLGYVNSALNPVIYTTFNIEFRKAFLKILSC
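Agonist-mode cell screen: cells plated at 1500/well and incubated overnight at 37 °C, then exposed to library compounds for 90 min at 37 °C. Detection reagent was added for 30–60 min at room temperature, and luminescence was read.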
DRD3 antagonist: antagonists of human D3 dopamine receptor. P35462. D3R cells, DiscoveRx beta-arrestin luminescence, antagonist mode; hits give low values. max response, negative = inhibition, %. hit rate 2.5% among 360,000; in the data active means max response below about -50%; inconclusive means no clear call, values can overlap the other calls
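Cells plated overnight at 1500 cells/well, then exposed to library compounds with dopamine controls for 90 minutes at 37 degrees C. DiscoveRx reagent added for 30–60 minutes at room temperature; luminescence read, quantitative HTS format.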
GRP78 ERSR act: induces the endoplasmic reticulum stress response in human glioma cells. hit rate 0.02% among 420,000. U87-MG GRP78 promoter luciferase reporter, 16 h. Potency, µM, actives largely listed as activators; further: series mostly up to about 76 µM; nearly all actives have a fitted effect of over 35% in size
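ERSR induction read as luciferase luminescence (Bright-Glo, 10 min at room temperature) in stably transfected human U87-MG glioma cells exposed to compounds for 16 h, using GRP78 as sensor.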
Large screens that a line does not name were inactive; ! = a repeat was not active. Most compounds without a hit are left out; they make up all but 3% or so of the library. Unless noted, the call rests on the fitted dose curve; in most records, active means well fitted curve in the direction sought with a large enough effect; inconclusive means small, poorly fitted or top-dose-only effect, or another doubt; inactive means no such curve, though single readings can be large; an effect the other way counts as inactive or inconclusive.

O=C(CO)[C@@H](O)[C@H](O)[C@H](O)CO	none (no result: Nrf2 ARE act, DRD3 antagonist, GRP78 ERSR act)
Cc1ccc(OCCCCn2c(CCNC(=O)C3CCCCC3)nc3ccccc32)cc1	none (no result: Nrf2 ARE act, DRD3 agonist, DRD3 antagonist)
Cc1ncc(CO)c(/C=N/Nc2ccc(C(F)(F)F)cn2)c1O	DRD3 antagonist -74
CC1=C(C)/C(=N\OS(=O)(=O)c2ccccc2)C=CC1=O	DRD3 antagonist -89
CCCCNC(=O)CO/N=C(\C)c1cc2ccccc2o1	none
Cc1cc(C(=O)NCCCn2ccnc2)sc1-c1ccccc1	DRD3 antagonist -70
OCCC1CN(C2CCN(c3ccccc3F)CC2)CCN1Cc1ccccc1 (centres undefined)	DRD3 antagonist -103
CSCCC(c1nnnn1-c1c(C)cccc1C)N1CCN(C/C=C/c2ccccc2)CC1 (centres undefined)	DRD3 antagonist -95
CCOc1cc(/C=C(\C#N)C(N)=O)cc(CSc2ccccc2)c1O	none (no result: Nrf2 ARE act, DRD3 agonist, DRD3 antagonist)
CCCCC#CC1C=CC(OC(C)=O)C(COC(C)=O)O1 (centres undefined)	none (no result: Nrf2 ARE act, DRD3 agonist, DRD3 antagonist)
O=[N+]([O-])c1ccc(-c2nc(C(Cl)Cl)c3ccccc3n2)cc1	DRD3 antagonist -59
CS(=O)(=O)c1ccc(S(=O)CC(=O)OCc2ccccc2)c([N+](=O)[O-])c1 (centres undefined)	Nrf2 ARE act inconclusive, DRD3 antagonist -90
COc1cc(C)c(CN2CCOc3ccc(C(O)c4cccnc4)cc3C2)cc1C (centres undefined)	none (no result: Nrf2 ARE act, DRD3 agonist, DRD3 antagonist)
Cc1cccc(NC(=S)NC2CC3CCCC(C2)N3Cc2ccco2)c1 (centres undefined)	DRD3 antagonist -61
CCS(=O)(=O)Nc1cc(C(=O)N2CCCN(C=O)CC2)c2c(c1)nc(-c1ccccc1)n2C	none (no result: Nrf2 ARE act, DRD3 agonist, DRD3 antagonist)
C/C=C(/CC[C@@H](C)[C@H]1CC[C@H]2C3=CC[C@H]4[C@H](C)[C@@H](O)CC[C@]4(C)[C@H]3CC[C@]12C)C(C)C	none (no result: Nrf2 ARE act, DRD3 antagonist, GRP78 ERSR act)
CCN(CC)S(=O)(=O)c1ccc(N=Nc2c(C)[nH]n(C(N)=S)c2=O)cc1	DRD3 antagonist -93
COc1cc2c(cc1NC(=O)C(C)N1CCN(S(=O)(=O)c3ccccc3[N+](=O)[O-])CC1)oc1ccccc12 (centres undefined)	none
CCN1CCCC1CN(Cc1cc2ccc(C)cc2[nH]c1=O)C(=S)Nc1ccc(OC)cc1 (centres undefined)	DRD3 antagonist -64
Cc1ccc2c(c1)c1c3n2CCCN(Cc2ccccc2)C3CCC1 (centres undefined)	none
CCN1CCN(c2cc(C)c3cc(NC(=O)c4cncc(Br)c4)ccc3n2)CC1	DRD3 antagonist -69
O=C(NCC(c1ccco1)N1CCN(c2ccccc2F)CC1)C(=O)NC1CCCC1 (centres undefined)	DRD3 agonist 36
CN(C)S(=O)(=O)N(CC(=O)Nc1cccc(F)c1)c1ccccc1	none
CCN1CCN(c2ncnc3scc(-c4ccc(C)cc4)c23)CC1	DRD3 antagonist -92
COc1ccccc1CCNC(=O)Cc1c(C)c2c(cc(C)c3c(C)coc32)oc1=O	none (no result: DRD3 antagonist)
CN1/C(=C\P(=O)(N(C)C)N(C)C)C(C)(C)c2ccccc21	DRD3 agonist 31
CCCCNCc1cc2ccccc2o1	DRD3 antagonist -51
Cc1noc(C)c1S(=O)(=O)N1CCCC(C(=O)NCCc2ccc(Cl)cc2)C1 (centres undefined)	DRD3 antagonist -72
O=C(C1CCCN(Cc2ccccc2)C1)N1CCc2ccccc2C1 (centres undefined)	DRD3 antagonist -88.7
CCCCC(=O)N(C)c1c(CC)nc2c(OCC3CCCCC3)cccn12	none
OC1(c2cccnc2)CCN(Cc2ccc3c(c2)CN(Cc2cc4ccccc4s2)CCO3)CC1	none (no result: Nrf2 ARE act, DRD3 agonist, DRD3 antagonist)
O=C(CSc1nn(-c2ccccc2)c(=S)s1)NC1CCS(=O)(=O)C1 (centres undefined)	none
COc1nc(Cc2ccc(Cl)cc2)nc2ccccc12	none
Cn1cccc1/C=C1\CCc2ccccc2C1=O	Nrf2 ARE act inconclusive
O=S(=O)(/C(=C/c1ccc(C(F)(F)F)cc1)c1nc2ccccc2[nH]1)c1ccccc1	Nrf2 ARE act inconclusive, DRD3 antagonist -77
CCc1ccc(S(=O)(=O)c2nnn3c2nc(N2CCOCC2)c2sccc23)cc1	none (no result: DRD3 antagonist)
CCC(C)c1nc2c(c(N3CCC3=O)c1-c1ccccc1)CCCC2 (centres undefined)	DRD3 agonist 62
CC(=O)c1c(N2CCN(CCO)CC2)nc(=S)n(-c2ccccc2)c1C	none
COc1ccc(SN=C2C(C)=CC(=O)C=C2C)cc1	DRD3 antagonist inconclusive
